PubChem BioAssay (Tox21)
Results filed as inconclusive are left out. Activity calls are given as the source filed them. Calls come from the whole dose curve; as a rule, active = well fitted cell-killing curve with a large enough effect in the repeat runs; inconclusive = weak or mixed curves, or effect the other way; inactive = flat fitted curve, though single readings scatter.
% is set by controls: 0 for no effect and ±100 for the full control effect; potency is the fitted concentration of half-maximal effect.

Experiment: cAMP Responsive Elements (CRE) small molecule agonists, cell-based qHTS assay: qHTS cell viability counter screen (AID 2060914); note: nearly all actives have a fitted effect of over 50% in size
Conditions: CRE-bla HEK293T viability, CellTiter-Glo luminescence, 5 h; series mostly up to 92.4 µM; activity change, negative = cytotoxicity: at the top concentration
In short: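 Cells are seeded and incubated 18 h, treated with compounds in DMSO for 3 h, read for the bla reporter, then given CellTiter-Glo; luminescence is measured after 30 min at room temperature.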
For `OC[C@H](Cc1cccc(O)c1)[C@H](CO)Cc1cccc(O)c1`, the “activity change, negative = cytotoxicity” value was 3.76% (inactive).
For `O=C(O)c1cc2ccccc2cc1O`, the Potency was “inactive”.
For `Cc1ncc([N+](=O)[O-])n1C`, the Potency was “inactive”.
For `Cc1ccccc1C#N`, the “activity change, negative = cytotoxicity” value was -0.963% (inactive).
In the case of `CCC(CC)Nc1ccc(C)c(C)c1`, the “activity change, negative = cytotoxicity” value was 9.06% (inactive).
With `NS(=O)(=O)c1cc(C(=O)O)cc(N2CCCC2)c1Oc1ccccc1` the “activity change, negative = cytotoxicity” value was -3.39% [at 42.5 µM] (inactive).
With `C[C@H]1[C@H](NC(=O)/C(=N/OC(C)(C)C(=O)O)c2csc(N)n2)C(=O)N1S(=O)(=O)O` (stereo in doubt) the “activity change, negative = cytotoxicity” value was -8.38% [at 42.5 µM] (inactive).
In the case of `O=Cc1ccc(Cl)cc1`, the “activity change, negative = cytotoxicity” value was -0.942% (inactive).
With `CC1=C(C(=O)O)N2C(=O)[C@@H](NC(=O)[C@H](N)c3ccccc3)[C@H]2SC1` the “activity change, negative = cytotoxicity” value was 5.23% [at 42.5 µM] (inactive).
With `Oc1cccc(-c2c3nc(c(-c4cccc(O)c4)c4ccc([nH]4)c(-c4cccc(O)c4)c4nc(c(-c5cccc(O)c5)c5ccc2[nH]5)CC4)C=C3)c1` the “activity change, negative = cytotoxicity” value was 0.308% [at 42.5 µM] (inactive).
In the case of `C=C[Si](C)(C)Cl`, the activity change, negative = cytotoxicity was -1.19% [at 8.39 µM] (inactive).
With `O=C(O)c1cccc(Oc2ccccc2)c1` the “activity change, negative = cytotoxicity” value was -0.397% (inactive).
In the case of `O=C1OC(O)C(C(Cl)Cl)=C1Cl` (stereo not given), the “activity change, negative = cytotoxicity” value was 17.6% (inactive).
With `OCCN1CCN(CCO)CC1` the “activity change, negative = cytotoxicity” value was 4.31% (inactive).
In the case of `C=C1CC[C@H]2C[C@@H]1C2(C)C`, the “activity change, negative = cytotoxicity” value was -3.08% (inactive).
For `Cc1ccccc1S(N)(=O)=O`, the “activity change, negative = cytotoxicity” value was 3.77% (inactive).
With `C[C@@H](O)C(=O)O` the “activity change, negative = cytotoxicity” value was 8.95% (inactive).
With `FC(F)(F)C(F)(F)C(F)(F)C(F)(F)C(F)(F)C(F)(F)C(F)(F)C(F)(F)C(F)(F)C(F)(F)F` the activity change, negative = cytotoxicity was -0.902% [at 8.39 µM] (inactive).
With `CCN(C(=O)c1cc(C)cc(OC[C@H](C)Nc2ccncc2)c1)C(C)C` the “activity change, negative = cytotoxicity” value was -15.9% [at 42.5 µM] (inactive).
In the case of `O=S1(=O)CC=CC1`, the Potency was “inactive”.
With `CCOC(=O)c1ccc(C2CCC(NC[C@H](O)COc3ccc(O)c(NS(C)(=O)=O)c3)CC2)cc1` (stereo not given in full) the “activity change, negative = cytotoxicity” value was 9.29% (inactive).
In the case of `CC1=NN(c2cc(Cl)c(S(=O)(=O)O)cc2Cl)C(=O)C1N=Nc1ccc(S(=O)(=O)O)cc1` (stereo not given), the Potency was 2430 nM (active).
With `O=C(O)CCCCCCCCCCCBr` the “activity change, negative = cytotoxicity” value was -29.8% (inactive).
For `Clc1ccc2c(c1)Nc1ccccc1S2`, the “activity change, negative = cytotoxicity” value was -13.8% [at 42.5 µM] (inactive).
For `CCCCCCCCCCOc1cc2c(=O)c(C(=O)OCC)c[nH]c2cc1OCC`, the activity change, negative = cytotoxicity was -0.252% [at 8.39 µM] (inactive).
For `COC(=O)C(C)O` (stereo not given), the “activity change, negative = cytotoxicity” value was 1.93% (inactive).
With `COc1c2occc2c(OC)c2c(=O)cc(C)oc12` the “activity change, negative = cytotoxicity” value was 11.4% [at 42.5 µM] (inactive).
With `O=c1c(O)c(O)c1=O` the “activity change, negative = cytotoxicity” value was -17.1% (inactive).
For `C[C@@H](C1=C(CCN(C)C)Cc2ccccc21)c1ccccn1`, the “activity change, negative = cytotoxicity” value was 10.3% [at 42.5 µM] (inactive).
In the case of `Nc1ccn([C@@H]2O[C@H](CO)[C@@H](O)[C@@H]2O)c(=O)n1`, the “activity change, negative = cytotoxicity” value was -0.92% (inactive).
For `Cc1c(C)c2c(c(C)c1O)CC[C@@](C)(CCC[C@H](C)CCC[C@H](C)CCCC(C)C)O2`, the “activity change, negative = cytotoxicity” value was 0.642% (inactive).
With `CO[C@@H]1COCC[C@@H]1N[C@@H]1CC[C@@](C(=O)N2CCc3ncc(C(F)(F)F)cc3C2)(C(C)C)C1` the “activity change, negative = cytotoxicity” value was 7.84% (inactive).
With `CN=C(N)NC(=O)Nc1c(C)cccc1C` the “activity change, negative = cytotoxicity” value was 4.29% [at 42.5 µM] (inactive).
In the case of `CN1CCC[C@H]1c1cccnc1`, the Potency was “inactive”.
With `Cc1ccc(O)cc1` the Potency was “inactive”.
In the case of `CO[Si](OC)(OC)OC`, the “activity change, negative = cytotoxicity” value was 6.12% (inactive).
With `O=CNNC=O` the “activity change, negative = cytotoxicity” value was 4.6% (inactive).
For `COC(=O)c1ccccc1C(=O)O`, the “activity change, negative = cytotoxicity” value was -6.98% (inactive).
For `Cc1ccc(O)cn1`, the “activity change, negative = cytotoxicity” value was -0.11% (inactive).
For `CC[C@@H]1C[C@H](N(Cc2cc(C(F)(F)F)cc(C(F)(F)F)c2)C(C)=O)c2cc(C(F)(F)F)ccc2N1C(=O)OC(C)C`, the “activity change, negative = cytotoxicity” value was 0.256% (inactive).
